Source: the supplement of paper PMC12645437, “Orthogonal IMiD-Degron Pairs Induce Selective Protein Degradation in Cells” (ACS Chemical Biology, 2025)
The full ranking holds about 8,300 sequences; the median of “log2 fold change of degron read counts, EGFP-low vs EGFP+ sorted cells (limma voom), compound-induced degradation” is about -1.1, and the highest 2% start at about 3.2. This is one part of a sample in which the highest values are shown more often than they occur.

T1: CRBN, Q96SW2
T1 chain: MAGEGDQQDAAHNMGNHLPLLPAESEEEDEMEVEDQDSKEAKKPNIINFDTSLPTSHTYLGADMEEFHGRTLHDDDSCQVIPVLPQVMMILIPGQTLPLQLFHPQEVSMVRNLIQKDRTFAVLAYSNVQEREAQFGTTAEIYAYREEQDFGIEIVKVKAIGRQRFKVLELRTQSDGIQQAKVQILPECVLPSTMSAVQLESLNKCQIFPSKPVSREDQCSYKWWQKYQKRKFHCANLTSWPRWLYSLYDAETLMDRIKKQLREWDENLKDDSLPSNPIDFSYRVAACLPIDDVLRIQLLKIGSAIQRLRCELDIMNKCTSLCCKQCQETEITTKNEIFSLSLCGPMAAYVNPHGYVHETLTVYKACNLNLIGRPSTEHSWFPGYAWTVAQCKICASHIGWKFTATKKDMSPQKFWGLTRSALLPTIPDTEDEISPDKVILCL


Target: T1, CRBN, Q96SW2
Assay: log2 fold change of degron read counts, EGFP-low vs EGFP+ sorted cells (limma voom), compound-induced degradation; higher = more compound-induced degradation of the degron-EGFP fusion; degrons are variants of IKZF1/3 zinc finger 2; compound dose not given here
Settings: Jurkat, 18 h
Procedure: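 Pooled library of 8380 IKZF3 ZF2 degron mutants (positions 146-167 varied within the IKZF3 130-189 degron; only the varied core is printed, flanks not printed) fused to EGFP with IRES-mCherry, lentivirally expressed in Jurkat cells. mCherry+ cells were treated with one IMiD compound for 18 h (dose not stated) and FACS-sorted into EGFP-low and EGFP+ populations. Degron sequences were counted by NGS, and log2FC (EGFP-low vs EGFP+) was estimated by limma voom over 3 biological replicates.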

[1] = compound: compound 19 (5-tert-butyl-thalidomide)
[2] = compound: compound 22 (5-morpholino-thalidomide)
[3] = compound: compound 33 (diphenyl IMiD analogue)
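Note: pooled lentiviral library of zinc finger degron-EGFP fusions in mCherry-positive Jurkat cells, FACS-sorted after compound exposure, with degron abundance counted by next-generation sequencing.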

| Sequence | log2 fold change of degron read counts [1] | log2 fold change of degron read counts [2] | log2 fold change of degron read counts [3] | log2 fold change of degron read counts (compound: thalidomide) |
| --- | --- | --- | --- | --- |
| FVCDVCGAGFTQKGNLLRHIKL [46F_47V_49D_50V_52G_53A_54G_55F_67L_, Q9UKT9] | -0.789 | 1.19 | -0.11 | 0.879 |
| FECDQCGALFTQKGNLLRHIKL [46F_47E_49D_50Q_52G_53A_54L_55F_67L_, Q9UKT9] | -3.05 | -3.86 | -3.38 | -2.52 |
| FDCNVCGAFFTQKGNLLRHIKL [46F_47D_49N_50V_52G_53A_54F_55F_67L_, Q9UKT9] | -2.06 | -2.22 | -1.25 | -1.25 |
| FRCEICGAHFTQKGNLLRHIKL [46F_47R_49E_50I_52G_53A_54H_55F_67L_, Q9UKT9] | -0.542 | -0.83 | 0.979 | 0.735 |
| LDCEICGFNCTQKGNLLRHIKL [46L_47D_49E_50I_52G_53F_54N_55C_67L_, Q9UKT9] | -1.97 | -2.54 | -2.01 | -1.74 |
| FICEVCGAAFTQKGNLLRHIKL [46F_47I_49E_50V_52G_53A_54A_55F_67L_, Q9UKT9] | 0.0772 | 3 | 2.31 | 3.04 |
| FFCPVCGAAFTQKGNLLRHIKL [46F_47F_49P_50V_52G_53A_54A_55F_67L_, Q9UKT9] | 2.88 | 2.91 | 2.41 | 1.09 |
| FFCEVCGAAFTQKGNLLRHIKL [46F_47F_49E_50V_52G_53A_54A_55F_67L_, Q9UKT9] | 3.47 | 3.39 | 2.35 | 1.61 |
| FVCEVCGAAFTQKGNLLRHIKL [46F_47V_49E_50V_52G_53A_54A_55F_67L_, Q9UKT9] | 1.64 | 3.28 | 2.3 | 3.36 |
| FACEVCGAAFTQKGNLLRHIKL [46F_47A_49E_50V_52G_53A_54A_55F_67L_, Q9UKT9] | 3.64 | 2.99 | 1.02 | 1.31 |
| FRCEVCGAAFTQKGNLLRHIKL [46F_47R_49E_50V_52G_53A_54A_55F_67L_, Q9UKT9] | 2.61 | 2.62 | 2.86 | 2.62 |
| FECEVCGAAFTQKGNLLRHIKL [46F_47E_49E_50V_52G_53A_54A_55F_67L_, Q9UKT9] | 2.56 | -0.651 | 1.75 | 2.51 |
| FLCEVCGAAFTQKGNLLRHIKL [46F_47L_49E_50V_52G_53A_54A_55F_67L_, Q9UKT9] | 1.91 | 0.166 | 1.52 | 1.55 |
| FICNVCGAQFTQKGNLLRHIKL [46F_47I_49N_50V_52G_53A_54Q_55F_67L_, Q9UKT9] | -1.95 | 0.393 | 2 | 0.761 |
| FWCEQCGAIFTQKGNLLRHIKL [46F_47W_49E_50Q_52G_53A_54I_55F_67L_, Q9UKT9] | -0.201 | 0.552 | 0.154 | -1.07 |
| FRCEVCGAIFTQKGNLLRHIKL [46F_47R_49E_50V_52G_53A_54I_55F_67L_, Q9UKT9] | -1.36 | -1.29 | 0.815 | 1.07 |
| FQCEVCGAIFTQKGNLLRHIKL [46F_47Q_49E_50V_52G_53A_54I_55F_67L_, Q9UKT9] | -1.13 | 3.07 | 2.65 | 3.7 |
| FVCEVCGAIFTQKGNLLRHIKL [46F_47V_49E_50V_52G_53A_54I_55F_67L_, Q9UKT9] | -1.03 | -0.779 | 1.43 | 1.47 |
| FICEVCGAIFTQKGNLLRHIKL [46F_47I_49E_50V_52G_53A_54I_55F_67L_, Q9UKT9] | -1.14 | 0.0357 | 2.04 | 1.14 |

| Sequence | log2 fold change of degron read counts [1] | log2 fold change of degron read counts [2] | log2 fold change of degron read counts [3] | log2 fold change of degron read counts (compound: thalidomide) |
| --- | --- | --- | --- | --- |
| FSCEVCGAIFTQKGNLLRHIKL [46F_47S_49E_50V_52G_53A_54I_55F_67L_, Q9UKT9] | 1.27 | 0.887 | 1.42 | 0.379 |
| FYCEVCGAIFTQKGNLLRHIKL [46F_47Y_49E_50V_52G_53A_54I_55F_67L_, Q9UKT9] | 2.89 | 3.45 | 2.43 | 0.38 |
| FCCSVCGHLFTQKGNLLRHIKL [46F_47C_49S_50V_52G_53H_54L_55F_67L_, Q9UKT9] | -2.25 | -2.38 | -2.22 | -2.25 |
| FRCEQCGAGFTQKGNLLRHIKL [46F_47R_49E_50Q_52G_53A_54G_55F_67L_, Q9UKT9] | -0.467 | -1.48 | 0.986 | -0.649 |
| FSCNVCGAEFTQKGNLLRHIKL [46F_47S_49N_50V_52G_53A_54E_55F_67L_, Q9UKT9] | -1.82 | -2 | -0.491 | -1.04 |
| FLCNQCGHTFTQKGNLLRHIKL [46F_47L_49N_50Q_52G_53H_54T_55F_67L_, Q9UKT9] | -2.86 | -3.5 | -3.07 | -2.79 |
| FICSVCGHTFTQKGNLLRHIKL [46F_47I_49S_50V_52G_53H_54T_55F_67L_, Q9UKT9] | -2.11 | -2.3 | -3.14 | -2.67 |
| FFCDICGATFTQKGNLLRHIKL [46F_47F_49D_50I_52G_53A_54T_55F_67L_, Q9UKT9] | 2.91 | 2.77 | 0.337 | -0.566 |
| FQCEVCGASFTQKGNLLRHIKL [46F_47Q_49E_50V_52G_53A_54S_55F_67L_, Q9UKT9] | 2.49 | 2.89 | 2.13 | 3.53 |
| FHCEVCGASFTQKGNLLRHIKL [46F_47H_49E_50V_52G_53A_54S_55F_67L_, Q9UKT9] | 2.93 | 2.64 | 1.35 | 0.198 |
| FICEVCGASFTQKGNLLRHIKL [46F_47I_49E_50V_52G_53A_54S_55F_67L_, Q9UKT9] | 0.0302 | 2.88 | 2.44 | 2.95 |
| FACEVCGASFTQKGNLLRHIKL [46F_47A_49E_50V_52G_53A_54S_55F_67L_, Q9UKT9] | 3.87 | 2.73 | 0.799 | 1.03 |
| FMCEVCGASFTQKGNLLRHIKL [46F_47M_49E_50V_52G_53A_54S_55F_67L_, Q9UKT9] | 1.39 | 1.79 | 2.94 | 2.05 |
| FQCEVCGADFTQKGNLLRHIKL [46F_47Q_49E_50V_52G_53A_54D_55F_67L_, Q9UKT9] | -0.53 | -0.0138 | 1.04 | 3.09 |
| FYCEVCGASFTQKGNLLRHIKL [46F_47Y_49E_50V_52G_53A_54S_55F_67L_, Q9UKT9] | 3.7 | 3.86 | 2.94 | 1.59 |
| FVCEVCGASFTQKGNLLRHIKL [46F_47V_49E_50V_52G_53A_54S_55F_67L_, Q9UKT9] | 1.21 | 2.91 | 2.54 | 3.54 |
| FCCNVCGASFTQKGNLLRHIKL [46F_47C_49N_50V_52G_53A_54S_55F_67L_, Q9UKT9] | 0.743 | 0.454 | 0.99 | 0.32 |
| FACNVCGASFTQKGNLLRHIKL [46F_47A_49N_50V_52G_53A_54S_55F_67L_, Q9UKT9] | 1.32 | 0.642 | -0.249 | -1.16 |
| FRCEVCGASFTQKGNLLRHIKL [46F_47R_49E_50V_52G_53A_54S_55F_67L_, Q9UKT9] | 2.07 | 1.56 | 2.15 | 2.07 |
